Active and inactive are the calls of the source. The calls were made as follows: active = hit-call score of the fitted dose curve at least 0.9, where 1 is the maximum; inactive = score below 0.9.
Experiments:
[1] = ATG_GRE_CIS: Attagene CIS-FACTORIAL HepG2 Assay for human Glucocorticoid Response Elements (GRE) (AID 2282947); conditions: HepG2 GRE cis-reporter, Attagene multiplex mRNA; actives raise or lower the signal
Summary of the method: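 Multiplexed cis-reporter mRNA induction, HepG2, 24 h post-dose. RT-PCR, FAM-labelled, HpaI-digested amplicons by CE. Bidirectional fit vs DMSO.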

[2] = ATG_ISRE_CIS: Attagene CIS-FACTORIAL HepG2 Assay for human Interferon Regulatory Factor 1 (IRF1) binding to an Interferon-Stimulated Response Element (ISRE) (AID 2282948); conditions: HepG2 ISRE cis-reporter (Attagene), mRNA transcription readout; actives raise or lower the signal
Summary of the method: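 Endogenous transcription factor activity read as reporter transcript abundance via RT-PCR and capillary electrophoresis. HepG2 cells transiently transfected, 24 h chemical exposure. Gain or loss fitted against DMSO baseline.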

[3] = ATG_M_32_CIS: Attagene CIS-FACTORIAL HepG2 Assay for M32 Transcription Factor (Internal Marker) (AID 2282949); conditions: HepG2 Attagene cis-factorial M32 reporter, mRNA; actives raise or lower the signal;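 also: background control marker of the multiplexed CIS panel rather than a real target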
Summary of the method: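 Using DMSO as baseline, bidirectional curve fits were applied to reporter mRNA signals. These came from transiently transfected HepG2 cells exposed for 24 h, with RNA analysed by RT-PCR, FAM primer extension, HpaI digestion and CE.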

[4] = ATG_M_06_CIS: Attagene CIS-FACTORIAL HepG2 Assay for M06 Transcription Factor (Internal Marker) (AID 2282950); conditions: HepG2 Attagene CIS-FACTORIAL M06 internal marker reporter; actives raise or lower the signal
Summary of the method: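 Steps: transfect HepG2 with multiplexed cis-element reporter constructs; dose chemical 24 h; extract RNA with DNase treatment; reverse-transcribe, PCR-amplify, 6-FAM label, HpaI digest; separate fragments by capillary electrophoresis. Activity fitted both directions versus DMSO.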

[5] = target: Hypoxia-inducible factor 1-alpha (Homo sapiens) (UniProt Q16665); experiment: ATG_HIF1a_CIS: Attagene CIS-FACTORIAL HepG2 Assay for human Hypoxia Inducible Factor 1 (HIF1A) (AID 2282951); conditions: HepG2 Attagene cis-factorial HIF1a reporter transcription; actives raise or lower the signal
Summary of the method: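 HepG2 cells transiently transfected with multiple cis-regulated reporter transcription units measure endogenous transcription factor activity. After 24 h exposure, reporter mRNA is quantified by RT-PCR with 6-FAM labelling, HpaI digestion and capillary electrophoresis. Bidirectional fitting against DMSO.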

[6] = target: Hepatocyte nuclear factor 6 (Homo sapiens) (UniProt Q9UBC0); experiment: ATG_HNF6_CIS: Attagene CIS-FACTORIAL HepG2 Assay for human Hepatocyte Nuclear Factor 6 (HNF6) (AID 2282952); conditions: HepG2 Attagene cis-factorial HNF6 reporter transcription; actives raise or lower the signal
Summary of the method: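 Twenty-four-hour chemical treatment of reporter-transfected HepG2 cells precedes RNA isolation, DNase-treated reverse transcription and PCR of reporter sequences. Labelled fragments are sized by capillary electrophoresis and fitted bidirectionally versus DMSO.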

[7] = target: Heat shock factor protein 1 (Homo sapiens) (UniProt Q00613); experiment: ATG_HSE_CIS: Attagene CIS-FACTORIAL HepG2 Assay for human Heat Shock Transcription Factor 1 (HSE) (AID 2282953); conditions: HepG2 HSE cis-reporter, Attagene RNA transcription; actives raise or lower the signal
Summary of the method: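 Cells were transfected with cis-element-driven reporter constructs, dosed for 24 h, then total RNA was reverse-transcribed and reporter cDNA amplified, FAM-labelled and digested with HpaI. Fragments were resolved by capillary electrophoresis; gain or loss was fitted against DMSO.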

[8] = ATG_MRE_CIS: Attagene CIS-FACTORIAL HepG2 Assay for human Metal Responsive Element (MRE) (AID 2282954); conditions: HepG2 MRE cis-reporter transcription, Attagene multiplex; actives raise or lower the signal
Summary of the method: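 Multiplexed cis-reporter assay in human HepG2 liver cells, 24 h incubation with test chemical. Reporter transcripts measured by RT-PCR and capillary electrophoresis; values from bidirectional curve fitting versus DMSO.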

[9] = ATG_PBREM_CIS: Attagene CIS-FACTORIAL HepG2 Assay for human Phenobarbital-responsive Enhancer Module (PBREM) (AID 2282955); conditions: HepG2 PBREM cis-reporter, Attagene multiplexed transcription; actives raise or lower the signal
Summary of the method: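 HepG2 cells transiently transfected with multiple cis-regulated reporter units measure endogenous transcription factor activity; 24 h compound exposure. Reporter mRNA quantified by RT-PCR, fluorescent labelling, HpaI digestion and capillary electrophoresis; bidirectional fit versus DMSO.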

[10] = target: Paired box protein Pax-6 (Homo sapiens) (UniProt P26367); experiment: ATG_Pax6_CIS: Attagene CIS-FACTORIAL HepG2 Assay for human Paired Box 6 (PAX6) (AID 2282956); conditions: HepG2 CIS-FACTORIAL PAX6 reporter transcription, RNA readout; actives raise or lower the signal
Summary of the method: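 Read-out is reporter transcript level, measured by RT-PCR with fluorescent primer extension and capillary electrophoresis after 24 h dosing of transfected HepG2 cells. Activity in either direction fitted relative to DMSO control.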

[11] = ATG_PXRE_CIS: Attagene CIS-FACTORIAL HepG2 Assay for human Pregnane X Receptor Element (PXRE) (AID 2282957); conditions: HepG2 Attagene CIS-FACTORIAL PXRE reporter, mRNA; actives raise or lower the signal
Summary of the method: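 Bidirectional activity, baselined to DMSO, derived from reporter mRNA fluorescence (RT-PCR plus capillary electrophoresis) in HepG2 cells bearing cis-promoter reporter units, 24 h exposure.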

[12] = ATG_PPRE_CIS: Attagene CIS-FACTORIAL HepG2 Assay for human Peroxisome Proliferator-activated Response Element (PPRE) (AID 2282958); conditions: HepG2 PPRE cis-element reporter, Attagene transcription factor profiling; actives raise or lower the signal
Summary of the method: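 HepG2 cells are transiently transfected with multiplexed cis-promoter reporter units to report endogenous PPAR activity. After 24 h dosing, reporter mRNA is read by RT-PCR and capillary electrophoresis. Fitting is bidirectional against DMSO.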

[13] = ATG_RORE_CIS: Attagene CIS-FACTORIAL HepG2 Assay for human RAR-related Orphan Receptor Element (RORE) (AID 2282959); conditions: HepG2 Attagene cis-factorial RORE reporter, mRNA; actives raise or lower the signal
Summary of the method: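 HepG2 cells carrying transiently transfected cis-regulated reporter units; RORE-driven reporter mRNA quantified 24 h post-dosing by RT-PCR, 6-FAM primer extension, HpaI digestion and capillary electrophoresis. Bidirectional fit versus DMSO.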

[14] = ATG_Sox_CIS: Attagene CIS-FACTORIAL HepG2 Assay for human SRY-box transcription factor (SOX) (AID 2282960); conditions: HepG2 Attagene cis-factorial SOX reporter, mRNA; actives raise or lower the signal
Summary of the method: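 HepG2 cells transiently transfected with multiple cis-regulated reporter units, then dosed for 24 h. Reporter mRNA quantified by RT-PCR, fluorescent labelling, HpaI digestion and capillary electrophoresis; bidirectional fit versus DMSO.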

[15] = target: Transcription factor Sp1 (Homo sapiens) (UniProt P08047); experiment: ATG_Sp1_CIS: Attagene CIS-FACTORIAL HepG2 Assay for human Specificity Protein 1 (Sp1) (AID 2282961); conditions: HepG2 Sp1 cis-reporter transcription, actives raise or lower the signal
Summary of the method: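 HepG2 cells transiently transfected with multiplexed cis-regulated reporter constructs, chemical exposure 24 h. Reporter mRNA quantified by RT-PCR with capillary electrophoresis; bidirectional fit relative to DMSO.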

[16] = ATG_SREBP_CIS: Attagene CIS-FACTORIAL HepG2 Assay for human Sterol Regulatory Element Binding (SREBP) (AID 2282962); conditions: HepG2 Attagene cis-factorial SREBP reporter, mRNA; actives raise or lower the signal
Summary of the method: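 Endogenous SREBP activity read as cis-element-driven reporter transcript in transiently transfected HepG2, 24 h post-dosing; quantified via RT-PCR plus capillary electrophoresis of fluorescent fragments. Gain or loss of signal fitted relative to DMSO baseline.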

[17] = target: Signal transducer and activator of transcription 3 (Homo sapiens) (UniProt P40763); experiment: ATG_STAT3_CIS: Attagene CIS-FACTORIAL HepG2 Assay for human Signal Transducer and Activator of Transcription 3 (STAT3) (AID 2282963); conditions: HepG2, Attagene cis-factorial STAT3 reporter transcription; actives raise or lower the signal
Summary of the method: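 Cis-factorial format: endogenous transcription factors in HepG2 drive transfected reporter units. After 24 h treatment, reporter RNA was reverse-transcribed, amplified, FAM-labelled and HpaI-digested before CE analysis; activity scored in both directions against DMSO.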

[18] = ATG_TA_CIS: Attagene CIS-FACTORIAL HepG2 Assay for human TA Basal Promoter (AID 2282964); conditions: HepG2 Attagene CIS-factorial TA basal promoter reporter; actives raise or lower the signal
Summary of the method: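 Steps: transfect HepG2 with MRTUs; dose 24 h; isolate RNA, DNase-treat, reverse-transcribe; PCR and FAM-label reporter cDNA; digest with HpaI 2h at 37 C; run capillary electrophoresis. Activity fitted both directions against DMSO.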

[19] = ATG_TCF_b_cat_CIS: Attagene CIS-FACTORIAL HepG2 Assay for human T-Cell-Factor with beta-catenin (TCF/b-cat) (AID 2282965); conditions: HepG2 TCF/beta-catenin cis-reporter transcription, actives raise or lower the signal
Summary of the method: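 Measured: reporter mRNA in HepG2 transiently transfected with cis-promoter reporter units, 24 h after chemical addition. Fitting was bidirectional, DMSO as negative control.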

[20] = ATG_TAL_CIS: Attagene CIS-FACTORIAL HepG2 Assay for human TAL Basal Promoter (AID 2282966); conditions: HepG2 Attagene cis-factorial TAL promoter reporter; actives raise or lower the signal;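 also: background control endpoint measuring basal TAL promoter reporter mRNA not a specific factor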
Summary of the method: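 Human hepatoma HepG2 cells, transfected with promoter-regulated reporter units, were treated 24 h. Reporter transcript levels, measured through RT-PCR and capillary electrophoresis, were fitted for gain or loss relative to DMSO.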

Measured: AC50

Hepatocyte nuclear factor 6 (Homo sapiens), sequence (Q9UBC0 whole entry, looked up, the tested form may be a part): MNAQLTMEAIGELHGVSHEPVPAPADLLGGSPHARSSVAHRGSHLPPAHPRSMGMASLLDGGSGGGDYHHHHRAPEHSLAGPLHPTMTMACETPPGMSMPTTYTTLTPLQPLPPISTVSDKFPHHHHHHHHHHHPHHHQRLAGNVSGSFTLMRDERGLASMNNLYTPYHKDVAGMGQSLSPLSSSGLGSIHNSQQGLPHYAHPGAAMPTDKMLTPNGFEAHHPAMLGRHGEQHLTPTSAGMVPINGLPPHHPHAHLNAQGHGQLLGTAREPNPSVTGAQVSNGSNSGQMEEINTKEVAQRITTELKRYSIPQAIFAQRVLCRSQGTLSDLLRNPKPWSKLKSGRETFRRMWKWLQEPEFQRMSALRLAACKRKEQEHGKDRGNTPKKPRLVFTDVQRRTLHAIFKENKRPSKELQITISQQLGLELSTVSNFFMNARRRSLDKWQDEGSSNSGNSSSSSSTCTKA
Heat shock factor protein 1 (Homo sapiens), sequence (Q00613 whole entry, looked up, the tested form may be a part): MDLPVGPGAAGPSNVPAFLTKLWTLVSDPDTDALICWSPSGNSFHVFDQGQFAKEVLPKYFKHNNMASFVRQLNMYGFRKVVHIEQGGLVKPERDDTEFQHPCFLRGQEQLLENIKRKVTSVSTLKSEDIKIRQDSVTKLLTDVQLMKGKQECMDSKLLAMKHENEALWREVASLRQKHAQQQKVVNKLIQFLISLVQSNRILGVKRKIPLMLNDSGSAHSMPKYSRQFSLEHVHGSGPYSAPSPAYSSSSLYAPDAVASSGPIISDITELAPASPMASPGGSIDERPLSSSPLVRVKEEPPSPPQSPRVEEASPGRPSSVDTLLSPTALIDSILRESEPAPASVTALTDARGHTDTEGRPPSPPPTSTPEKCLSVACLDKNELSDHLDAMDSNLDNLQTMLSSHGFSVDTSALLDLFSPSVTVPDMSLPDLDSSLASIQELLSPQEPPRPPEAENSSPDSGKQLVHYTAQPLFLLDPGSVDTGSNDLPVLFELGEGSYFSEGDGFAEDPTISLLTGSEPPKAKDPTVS
Signal transducer and activator of transcription 3 (Homo sapiens), sequence (P40763 whole entry, looked up): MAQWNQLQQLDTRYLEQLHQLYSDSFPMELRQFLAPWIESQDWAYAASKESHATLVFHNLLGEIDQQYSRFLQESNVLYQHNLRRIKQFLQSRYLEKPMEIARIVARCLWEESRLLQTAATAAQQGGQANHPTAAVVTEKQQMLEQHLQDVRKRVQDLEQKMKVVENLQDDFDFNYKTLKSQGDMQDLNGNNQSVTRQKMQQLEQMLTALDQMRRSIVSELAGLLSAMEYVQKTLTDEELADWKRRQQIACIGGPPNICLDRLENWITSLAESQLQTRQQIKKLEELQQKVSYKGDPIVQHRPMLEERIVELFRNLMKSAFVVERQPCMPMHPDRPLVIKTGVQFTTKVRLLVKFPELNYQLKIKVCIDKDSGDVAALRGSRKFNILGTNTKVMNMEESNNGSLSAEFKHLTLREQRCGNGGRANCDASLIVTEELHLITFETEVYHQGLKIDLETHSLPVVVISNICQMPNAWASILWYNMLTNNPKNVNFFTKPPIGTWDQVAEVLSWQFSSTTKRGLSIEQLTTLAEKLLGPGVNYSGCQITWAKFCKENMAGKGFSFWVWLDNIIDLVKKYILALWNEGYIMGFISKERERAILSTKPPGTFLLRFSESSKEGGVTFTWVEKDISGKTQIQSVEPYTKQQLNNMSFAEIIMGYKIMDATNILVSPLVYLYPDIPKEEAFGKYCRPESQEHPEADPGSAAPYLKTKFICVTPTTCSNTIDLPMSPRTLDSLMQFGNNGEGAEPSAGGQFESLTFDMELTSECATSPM
Paired box protein Pax-6 (Homo sapiens), sequence (P26367 whole entry, looked up): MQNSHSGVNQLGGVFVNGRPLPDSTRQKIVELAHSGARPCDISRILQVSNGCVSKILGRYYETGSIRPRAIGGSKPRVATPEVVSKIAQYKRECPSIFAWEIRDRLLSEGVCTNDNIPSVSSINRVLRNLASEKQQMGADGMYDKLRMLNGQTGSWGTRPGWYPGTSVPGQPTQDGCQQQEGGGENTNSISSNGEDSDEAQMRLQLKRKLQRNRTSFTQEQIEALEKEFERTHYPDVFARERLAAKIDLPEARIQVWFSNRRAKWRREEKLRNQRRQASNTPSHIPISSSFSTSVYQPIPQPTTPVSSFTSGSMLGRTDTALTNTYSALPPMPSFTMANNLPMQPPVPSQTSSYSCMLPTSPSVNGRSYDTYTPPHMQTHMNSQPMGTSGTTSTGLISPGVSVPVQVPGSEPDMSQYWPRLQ
Hypoxia-inducible factor 1-alpha (Homo sapiens), sequence (Q16665 whole entry, looked up): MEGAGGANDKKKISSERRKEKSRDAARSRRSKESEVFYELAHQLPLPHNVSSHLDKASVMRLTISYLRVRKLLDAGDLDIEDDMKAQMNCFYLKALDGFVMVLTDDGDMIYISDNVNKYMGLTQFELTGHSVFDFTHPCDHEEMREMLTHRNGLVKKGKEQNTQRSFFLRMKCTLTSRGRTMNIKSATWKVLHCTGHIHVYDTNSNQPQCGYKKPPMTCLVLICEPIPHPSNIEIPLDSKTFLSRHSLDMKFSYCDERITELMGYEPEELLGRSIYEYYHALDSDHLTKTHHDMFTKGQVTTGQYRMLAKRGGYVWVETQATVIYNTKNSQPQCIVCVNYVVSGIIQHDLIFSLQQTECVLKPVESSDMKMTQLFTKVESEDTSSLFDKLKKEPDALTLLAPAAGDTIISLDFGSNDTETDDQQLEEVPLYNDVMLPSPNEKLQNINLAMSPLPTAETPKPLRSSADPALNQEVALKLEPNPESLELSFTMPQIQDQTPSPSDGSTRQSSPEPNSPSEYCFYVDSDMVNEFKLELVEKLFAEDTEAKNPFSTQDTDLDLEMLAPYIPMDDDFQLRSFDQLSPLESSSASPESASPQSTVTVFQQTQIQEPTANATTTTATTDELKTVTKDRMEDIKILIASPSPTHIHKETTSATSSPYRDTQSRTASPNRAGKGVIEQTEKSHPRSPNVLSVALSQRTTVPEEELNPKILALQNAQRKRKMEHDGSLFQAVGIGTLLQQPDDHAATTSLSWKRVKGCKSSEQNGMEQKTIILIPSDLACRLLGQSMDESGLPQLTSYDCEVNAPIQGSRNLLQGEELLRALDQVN
Transcription factor Sp1 (Homo sapiens), sequence (P08047 whole entry, looked up): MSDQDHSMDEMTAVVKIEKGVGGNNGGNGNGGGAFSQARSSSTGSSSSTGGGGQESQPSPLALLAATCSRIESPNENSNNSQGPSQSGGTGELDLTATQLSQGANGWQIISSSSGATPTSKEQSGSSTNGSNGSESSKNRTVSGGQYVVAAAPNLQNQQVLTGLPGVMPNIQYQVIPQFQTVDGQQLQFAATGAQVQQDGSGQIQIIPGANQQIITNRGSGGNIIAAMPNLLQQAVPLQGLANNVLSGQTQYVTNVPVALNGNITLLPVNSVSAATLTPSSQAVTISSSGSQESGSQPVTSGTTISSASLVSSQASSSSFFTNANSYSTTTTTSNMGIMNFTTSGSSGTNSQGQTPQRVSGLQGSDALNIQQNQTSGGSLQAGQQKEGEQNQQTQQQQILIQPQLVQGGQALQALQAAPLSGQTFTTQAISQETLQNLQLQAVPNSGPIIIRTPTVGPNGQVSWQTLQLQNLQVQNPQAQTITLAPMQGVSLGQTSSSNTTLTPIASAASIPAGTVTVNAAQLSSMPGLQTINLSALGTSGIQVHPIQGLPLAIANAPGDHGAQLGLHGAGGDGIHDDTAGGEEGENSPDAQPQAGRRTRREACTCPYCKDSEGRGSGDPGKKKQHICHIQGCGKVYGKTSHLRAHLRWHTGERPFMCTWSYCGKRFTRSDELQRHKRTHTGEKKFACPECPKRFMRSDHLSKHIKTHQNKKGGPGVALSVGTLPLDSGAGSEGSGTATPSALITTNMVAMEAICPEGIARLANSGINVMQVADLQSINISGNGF

CCOP(=S)(OCC)Oc1cc(C)nc(C(C)C)n1
active: [9] 9.92 µM | [11] 4.15 µM | [12] 26 µM | [16] 21.7 µM
inactive: all other assays above

COc1cc(OC)nc(Sc2cccc(Cl)c2C(=O)O)n1
not listed: [12]
inactive: all other assays above

CCOP(=S)(OCC)OC(Cl)C(Cl)(Cl)Cl (stereo not given)
active: [8] 32.9 µM | [11] 35.6 µM | [16] 38.5 µM
not listed: [6]
inactive: all other assays above

COP(=O)(OC)SCn1c(=O)oc2cc(Cl)cnc21
active: [11] 8.16 µM | [19] 10 µM
not listed: [6]
inactive: all other assays above

COP(=O)(NC(C)=O)SC (stereo not given)
active: [11] 30.5 µM
inactive: all other assays above

CC(Oc1cccc(Cl)c1)C(=O)O (stereo not given)
inactive: all assays above

C#CC(C)(C)NC(=O)c1cc(Cl)cc(Cl)c1
active: [8] 50 µM | [9] 50 µM | [11] 7.44 µM | [16] 50 µM
not listed: [12]
inactive: all other assays above

CCCCOC(=O)[C@@H](C)Oc1ccc(Oc2ccc(C#N)cc2F)cc1
active: [11] 64.7 µM
not listed: [6]
inactive: all other assays above

CCOP(=S)(OCC)Oc1ccc2c(C)c(Cl)c(=O)oc2c1
active: [11] 1.46 µM | [12] 15 µM
inactive: all other assays above

CCOC(=O)CC(SP(=O)(OC)OC)C(=O)OCC (stereo not given)
active: [11] 34.8 µM | [12] 39.7 µM
not listed: [6]
inactive: all other assays above

CCOP(=O)(OCC)Oc1cc(C)nc(C(C)C)n1
not listed: [9]
inactive: all other assays above

CC(C)=CC1C(C(=O)OCN2C(=O)C3=C(CCCC3)C2=O)C1(C)C (stereo not given)
active: [5] 50 µM | [7] 93.9 µM | [8] 64.6 µM | [10] 74 µM | [11] 13.5 µM | [13] 50 µM | [16] 65.2 µM
not listed: [9] | [12]
inactive: all other assays above

CNC(=O)ON=C(C)SC
not listed: [9]
inactive: all other assays above

From PubChem BioAssay (EPA / NIEHS)
